Measured values taken from PubChem BioAssay.

Experiments:
[1] = tested on: Human papillomavirus type 1a protein E7 (residues 44-93); assay: HPV1a E7 fragment binders on microarrays, primary screen, biochemical, small-molecule microarray, residues 44-93, 635 nm fluorescence (AID 1108); settings: small-molecule microarray binding, fluorescence 635 nm; higher = more signal;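 note: E7 fragment applied at 1 µg/mL in TBST for 1 h at 4 C; score combines spot fluorescence with its signal to noise ratio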
[2] = modulators of HCV replicon luciferase signal, primary screen, HCV replication inhibitor project, Huh7 cells, luciferase reporter (AID 1109); settings: 48 h, higher = more signal;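 note: huh7 hepatoma cells harbouring a luciferase neomycin HCV replicon reporter; luciferase luminescence as measure of HCV replicon replication; test concentration not given here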
[3] = molecular target: Left-right determination factor 2 (Homo sapiens) (UniProt O00292); assay: LEFTY2 binders on small-molecule microarrays, primary screen, biochemical, small-molecule microarray, 635 nm fluorescence scan (AID 1110); settings: LEFTY2 binding, higher = more signal
Chain of Left-right determination factor 2 (Homo sapiens) (O00292 whole entry, looked up): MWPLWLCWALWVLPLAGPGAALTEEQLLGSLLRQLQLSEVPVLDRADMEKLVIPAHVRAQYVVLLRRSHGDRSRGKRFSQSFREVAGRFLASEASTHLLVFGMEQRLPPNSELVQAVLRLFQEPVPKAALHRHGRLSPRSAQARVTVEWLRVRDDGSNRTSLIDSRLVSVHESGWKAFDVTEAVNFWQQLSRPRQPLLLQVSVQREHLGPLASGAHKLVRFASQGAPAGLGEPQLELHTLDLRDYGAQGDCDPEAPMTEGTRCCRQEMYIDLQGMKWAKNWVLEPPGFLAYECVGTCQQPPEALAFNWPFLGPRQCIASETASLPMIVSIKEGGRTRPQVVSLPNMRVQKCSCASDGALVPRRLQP

[4] = molecular target: Calmodulin-1 (Homo sapiens) (UniProt P0DP23); assay: CALM1 binders on microarrays, EGTA buffer, profiling panel, biochemical, small-molecule microarray, Cy5-labelled CALM1 (AID 1111); settings: Cy5-CALM1 binding fluorescence, higher = more signal;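 note: labelled calmodulin applied in Tris saline Tween buffer holding calcium plus EGTA and DTT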
[5] = molecular target: Calmodulin-1 (Homo sapiens) (UniProt P0DP23); assay: calcium-bound CALM1 binders on microarrays, profiling panel, artefact control for SMM control-protein annotation, biochemical, small-molecule microarray, Cy5-labelled CALM1, plus calcium (AID 1112); settings: Cy5-CALM1 binding fluorescence, higher = more signal;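 note: score merges spot fluorescence with signal to noise from triplicate slides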
[6] = small-molecule microarray binders of probe aWnt5a, primary screen, biochemical, biotinylated probe, 635/667 nm fluorescence (AID 1113); settings: higher = more signal;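 note: score merges 667 nm fluorescence intensity with signal-to-noise per printed feature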
[7] = small-molecule microarray binders of probe aShh, primary screen, biochemical, biotinylated probe, 635/667 nm fluorescence (AID 1114); settings: higher = more signal;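 note: probe is biotin-labelled aShh protein from a stem cell growth factor screen; measures binding of labelled protein to compounds printed on the slide; score merges feature fluorescence at 667 nm with signal-to-noise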
[8] = small-molecule microarray binders of probe aNog, primary screen, biochemical, biotinylated probe, 635/667 nm fluorescence (AID 1115); settings: higher = more signal;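 note: probe is biotinylated aNog protein used at 0.15 µg/mL for 1 h at 4 C; z-score combines 667 nm fluorescence of each spot with its signal to noise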
[9] = molecular target: Torsin-1A-interacting protein 1 (Homo sapiens) (UniProt Q5JTV8); assay: LAP1 binders from COS7 cell lysate, primary screen, small-molecule microarray, 635/667 nm fluorescence (AID 1116); settings: COS7-hLAP1 lysate binding, 635 nm fluorescence, higher = more signal
Chain of Torsin-1A-interacting protein 1 (Homo sapiens) (Q5JTV8 whole entry, looked up): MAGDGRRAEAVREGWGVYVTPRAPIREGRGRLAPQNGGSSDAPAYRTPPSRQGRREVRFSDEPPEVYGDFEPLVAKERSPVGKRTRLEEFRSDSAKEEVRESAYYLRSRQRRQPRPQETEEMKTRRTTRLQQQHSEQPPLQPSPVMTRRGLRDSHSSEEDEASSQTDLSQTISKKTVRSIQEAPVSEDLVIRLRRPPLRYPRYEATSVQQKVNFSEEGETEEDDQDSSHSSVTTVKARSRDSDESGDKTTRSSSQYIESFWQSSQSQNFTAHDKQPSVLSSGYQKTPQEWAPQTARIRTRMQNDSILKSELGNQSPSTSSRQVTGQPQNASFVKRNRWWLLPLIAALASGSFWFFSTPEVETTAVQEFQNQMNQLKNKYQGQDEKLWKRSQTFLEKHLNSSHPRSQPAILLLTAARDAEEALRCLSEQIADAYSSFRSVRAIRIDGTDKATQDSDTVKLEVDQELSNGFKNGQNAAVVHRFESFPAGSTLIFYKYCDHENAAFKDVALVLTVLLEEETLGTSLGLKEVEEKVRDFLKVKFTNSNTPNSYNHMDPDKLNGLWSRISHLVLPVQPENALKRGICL

[10] = molecular target: Alpha-bungarotoxin (Bungarus multicinctus) (UniProt P60615); assay: alpha-bungarotoxin binders on microarray, profiling panel, artefact control for SMM control protein annotation, biochemical, small-molecule microarray, Alexa647 label, 635/667 nm fluorescence (AID 1117); settings: alpha-BTX-A647 binding fluorescence, higher = more signal
Chain of Alpha-bungarotoxin (Bungarus multicinctus) (P60615 whole entry, looked up): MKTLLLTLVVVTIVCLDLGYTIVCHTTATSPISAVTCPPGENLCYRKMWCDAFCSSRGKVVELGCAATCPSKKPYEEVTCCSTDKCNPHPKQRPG

SMILES: COC(=O)CC=C[C@@H](C)[C@@H](C=NOC(C)CN1CCCc2nc(C)c(C)cc21)NS(=O)(=O)c1ccc(C)cc1 (stereo not given in full)
- composite z-score [1]: 1.09
- z-score [2]: -1.05
- composite z-score [3]: 0.817
- composite z-score [4]: -0.481
- composite z-score [5]: -0.56
- composite z-score [6]: -0.0758
- composite z-score [7]: 0.213
- composite z-score [8]: -0.0172
- composite z-score [9]: 0.232
- composite z-score [10]: -0.0193

SMILES: CC(=O)OC[C@H]1O[C@H](CCON=C(C)C)C=C[C@@H]1OC(C)=O
- composite z-score [1]: -0.306
- z-score [2]: -0.684
- composite z-score [3]: 0.304
- composite z-score [4]: -0.42
- composite z-score [5]: -0.268
- composite z-score [6]: -0.152
- composite z-score [7]: -0.0769
- composite z-score [8]: -0.324
- composite z-score [9]: 0.3
- composite z-score [10]: 0.501

SMILES: C#CCCCON=C1C[C@@H](O)[C@@H](O)[C@@H]2[C@@H]3C(=O)N(C[C@@H]4CCCO4)C(=O)[C@@H]3CC[C@H]12
- composite z-score [1]: 0.592
- z-score [2]: 0.403
- composite z-score [3]: 0.397
- composite z-score [4]: 0.256
- composite z-score [5]: -0.0973
- composite z-score [6]: -0.096
- composite z-score [7]: -0.2
- composite z-score [8]: -0.462
- composite z-score [9]: 0.742
- composite z-score [10]: 0.355

SMILES: CC(CCN1CCc2nc(-c3ccccc3)c(-c3ccccc3)cc2C1)=NO[C@@H](C)c1cc(-c2c(C)cc(C)cc2C)no1
- composite z-score [1]: -0.324
- z-score [2]: -1.47
- composite z-score [3]: -0.372
- composite z-score [4]: 0.445
- composite z-score [5]: -0.0323
- composite z-score [6]: -0.256
- composite z-score [7]: -0.428
- composite z-score [8]: -0.0211
- composite z-score [9]: -0.0029
- composite z-score [10]: 1.33

SMILES: CC#CCOCCC=C1c2ccccc2[C@@H](OC)[C@@H]1C
- composite z-score [1]: -1.14
- z-score [2]: -0.692
- composite z-score [3]: 0.0778
- composite z-score [4]: -1.06
- composite z-score [5]: -1.18
- composite z-score [6]: -0.0977
- composite z-score [7]: -0.138
- composite z-score [8]: -0.209
- composite z-score [9]: 0.139
- composite z-score [10]: -0.0725

SMILES: O=C1C2=CC[C@H]3C(=O)N(C[C@@H]4CCCO4)C(=O)[C@H]3[C@H]2[C@H](O)[C@@H]2O[C@H]12
- composite z-score [1]: 0.0207
- z-score [2]: -4.56
- composite z-score [3]: 0.153
- composite z-score [4]: -0.248
- composite z-score [5]: -1.13
- composite z-score [6]: -0.219
- composite z-score [7]: 0.0121
- composite z-score [8]: -0.158
- composite z-score [9]: 0.518
- composite z-score [10]: 0.395

SMILES: CC(CCN1CCCCc2nc(C)c(C)cc21)=NO[C@H](C)c1cn([C@@H]2COC[C@H]2O)nn1
- composite z-score [1]: 0.421
- z-score [2]: -0.219
- composite z-score [3]: 1.35
- composite z-score [4]: -0.197
- composite z-score [5]: -0.835
- composite z-score [6]: -0.222
- composite z-score [7]: -0.112
- composite z-score [8]: -0.158
- composite z-score [9]: 0.337
- composite z-score [10]: 1.3

SMILES: CC(C)CON=C1C[C@@H](O)[C@@H](O)[C@@H]2[C@@H]3C(=O)N(Cc4ccccc4)C(=O)[C@@H]3CC[C@H]12
- composite z-score [1]: -0.106
- z-score [2]: -1.14
- composite z-score [3]: 0.623
- composite z-score [4]: -0.144
- composite z-score [5]: -0.414
- composite z-score [6]: -0.0107
- composite z-score [7]: -0.324
- composite z-score [8]: -0.169
- composite z-score [9]: 0.163
- composite z-score [10]: 0.506

SMILES: CC(C)=NO[C@H](C)c1cn([C@@H]2COC[C@H]2O)nn1
- composite z-score [1]: 0.427
- z-score [2]: 0.78
- composite z-score [3]: 0.48
- composite z-score [4]: -0.312
- composite z-score [5]: -0.956
- composite z-score [6]: -0.169
- composite z-score [7]: -0.138
- composite z-score [8]: -0.216
- composite z-score [9]: 0.26
- composite z-score [10]: 0.159

SMILES: CO[C@H]1COC(=O)[C@H](C)COC(=O)[C@H](C)NC(=O)CC=C[C@H]1C
- composite z-score [1]: 0.429
- z-score [2]: -0.935
- composite z-score [3]: 0.945
- composite z-score [4]: -0.891
- composite z-score [5]: -1.85
- composite z-score [6]: -0.154
- composite z-score [7]: 0.0121
- composite z-score [8]: -0.41
- composite z-score [9]: 0.143
- composite z-score [10]: -0.369

SMILES: COC(=O)[C@H](C)NC(=O)CCC1CC(OC(=O)NCCc2ccc(F)cc2)CC2(CCCC(COC(=O)NCc3ccccc3)O2)O1 (stereo not given in full)
- composite z-score [1]: 1.32
- z-score [2]: -1.18
- composite z-score [3]: 0.816
- composite z-score [4]: 0.516
- composite z-score [5]: -0.796
- composite z-score [6]: -0.141
- composite z-score [7]: -0.221
- composite z-score [8]: -0.384
- composite z-score [9]: 0.708
- composite z-score [10]: 0.574

SMILES: CCO[C@H](c1cc(OC)cc([N+](=O)[O-])c1OC)[C@H](C)[C@@H](OC)[C@H](C)C=CCC(=O)OC
- composite z-score [1]: 0.488
- z-score [2]: 0.899
- composite z-score [3]: -0.0609
- composite z-score [4]: 0.379
- composite z-score [5]: -0.103
- composite z-score [6]: -0.0383
- composite z-score [7]: -0.138
- composite z-score [8]: -0.445
- composite z-score [9]: -0.0844
- composite z-score [10]: 0.696

SMILES: C#CCCCON=C1C[C@@H](O)[C@@H](O)[C@@H]2[C@@H]3C(=O)N(C[C@@H]4CCCO4)C(=O)[C@@H]3CC[C@@H]12
- composite z-score [1]: 0.578
- z-score [2]: 0.367
- composite z-score [3]: 0.386
- composite z-score [4]: -0.358
- composite z-score [5]: -0.129
- composite z-score [6]: -0.0865
- composite z-score [7]: -0.153
- composite z-score [8]: 0.223
- composite z-score [9]: -0.0438
- composite z-score [10]: 0.506

SMILES: O=C1[C@H]2[C@H]3[C@H](O)[C@H](O)CC(=NO[C@@H]4O[C@H](CO)[C@@H](O)[C@H](O)[C@H]4O)[C@@H]3CC[C@H]2C(=O)N1c1cccc(Oc2ccccc2)c1
- composite z-score [1]: 0.418
- z-score [2]: -0.174
- composite z-score [3]: 0.982
- composite z-score [4]: 0.209
- composite z-score [5]: 0.0635
- composite z-score [6]: -0.0506
- composite z-score [7]: -0.0362
- composite z-score [8]: -0.0675
- composite z-score [9]: 0.593
- composite z-score [10]: -0.447

SMILES: COC(=O)[C@H](C)NC(=O)CC=C[C@@H](C)[C@@H]1C=C[C@H](O)[C@@H](CO)O1
- composite z-score [1]: 0.075
- z-score [2]: -0.0833
- composite z-score [3]: 1.14
- composite z-score [4]: -0.698
- composite z-score [5]: -1.35
- composite z-score [6]: -0.0799
- composite z-score [7]: -0.0474
- composite z-score [8]: -0.0926
- composite z-score [9]: 0.326
- composite z-score [10]: -0.392

SMILES: COc1ccc(O[C@H]2C=C[C@@H](C#Cc3ccccc3)O[C@@H]2CO)cc1
- composite z-score [1]: 0.342
- z-score [2]: -2.17
- composite z-score [3]: -0.0192
- composite z-score [4]: 1.42
- composite z-score [5]: 0.493
- composite z-score [6]: -0.124
- composite z-score [7]: 0.0048
- composite z-score [8]: -0.0428
- composite z-score [9]: 0.158
- composite z-score [10]: 0.439

SMILES: O=C1[C@H]2[C@H]3[C@H](O)[C@H](O)CC(=NOCc4ccccc4)[C@@H]3CC[C@H]2C(=O)N1c1cccc(Oc2ccccc2)c1
- composite z-score [1]: 1.32
- z-score [2]: 0.0134
- composite z-score [3]: -0.0065
- composite z-score [4]: -0.0299
- composite z-score [5]: -0.699
- composite z-score [6]: -0.096
- composite z-score [7]: 0.0639
- composite z-score [8]: 0.0051
- composite z-score [9]: 0.902
- composite z-score [10]: 0.626
